Test results from the supplement of paper PMC10105736.
A number with no mark means an inactive call.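 Rule for the calls: active = MAPPIT score above the 99th percentile of random reference set scores in the same batch; inactive = at or below it.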

Experiments:
Assay in all cases: MAPPIT interaction score (arbitrary units); higher = stronger binary interaction signal, active = hit call of the paper
[1] = biological target: CG2991; settings: MAPPIT configuration: N-N; pair source set: RRS
[2] = biological target: CG31523; settings: MAPPIT configuration: N-C; pair source set: screen_3
[3] = biological target: EMC5; settings: MAPPIT configuration: N-C; pair source set: screen_3
[4] = biological target: RNASEK; settings: MAPPIT configuration: N-C; pair source set: screen_3
[5] = biological target: CG3085; settings: MAPPIT configuration: N-C; pair source set: screen_3
[6] = biological target: CG8281; settings: MAPPIT configuration: N-N; pair source set: screen_1
[7] = biological target: Gale; settings: MAPPIT configuration: N-N; pair source set: DPIM
[8] = biological target: PHDP; settings: MAPPIT configuration: N-N; pair source set: Finley_Y2H
[9] = biological target: Vsx2; settings: MAPPIT configuration: N-N; pair source set: Finley_Y2H
[10] = biological target: eco; settings: MAPPIT configuration: N-N; pair source set: screen_1
[11] = biological target: CG31121; settings: MAPPIT configuration: N-N; pair source set: Curagen_high_conf
[12] = biological target: CG32182; settings: MAPPIT configuration: N-N; pair source set: RRS
[13] = biological target: CG2852; settings: pair source set: Lit-BM-16
[14] = biological target: CG30472; settings: pair source set: RRS
[15] = biological target: CG31550; settings: MAPPIT configuration: N-N; pair source set: Lit-BS-16
[16] = biological target: GstE2; settings: MAPPIT configuration: N-N; pair source set: Finley_Y2H
[17] = biological target: PAN3; settings: MAPPIT configuration: N-N; pair source set: Lit-BS-16
[18] = biological target: Rbp6; settings: MAPPIT configuration: N-N; pair source set: Finley_Y2H
[19] = biological target: CG31600; settings: MAPPIT configuration: N-C; pair source set: screen_4
[20] = biological target: CG32425; settings: MAPPIT configuration: N-C; pair source set: screen_3
[21] = biological target: CG5327; settings: MAPPIT configuration: N-C; pair source set: screen_3
[22] = biological target: CG2772; settings: pair source set: RRS
[23] = biological target: CG30349; settings: MAPPIT configuration: N-N; pair source set: Curagen_low_conf
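Note: HEK293T cells with Epo stimulation, STAT-responsive firefly luciferase reporter, fold induction versus unstimulated cells divided by the larger fold induction of two negative controls lacking either bait or prey.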

B1: wda (protein)
chain: MSLPSASNHAHAASPVYSNSNNNKSSASSKKTSSKNDLLRCAVGLLLKQKNYVSNERFRRSDFLLLQNKQQFAVNKMLDTDLHGGNSFTFSNVQVITNNQHTVDQQFGRFSQFVEAQAEPLRLEMKRFYGPMLCHFYLDLLKAREPRGAVELLRKYAHLVAPVDMYDAPPPTKINGCSTTANESTFNIRFAKEAQDTGDTELDYFMRLVQTLSGYTRLEAAESDDTVAHFRSSKYELHTTAVVVNRICAYLQRRGHVLIMNLLYTWLHVHIVENEQRAFSEDHLLGLTDDLEGEDGEDDVVSKPAVTLNTRGDIRPSKSLTEKSNRKRPAEEPNIMLETDIKQEVETDESAELSKLQLNIDACLDTLKSATEQILKSQVELPRFLRISERSRGLTSAHLDPSECHMLAGFDNSAVQLWQLNQSYCRGKSFYRRYPQKRCPWELNNCANQEEETDEDSSDEDVKCSEEERRERNRARHCKYADNSYNEYGGFQLRGHTKGVTDVRFSAHYPLMYSVSKDATMRCWRAHNLHCAAIYRSHNYPIWCLDESPVGQYVVTGSKDLSARLWSLEKEHALIIYAGHTQDVECVAFHPNGNYIATGSADHSVRLWCATSGKLMRVFADCRQAVTQLAFSPDGKMLAAAGEETKVRIFDLAAGAQLAELKDHSASISSLSWSTHNRHLATACSDGTLRLWDIKKLSPMSDNSSAGSSSSATTNRVLTVNSSCQRLVDVFYGTSKTLYCIGT
MAPPIT interaction score [1]: -0.317

B2: CG33169 (protein)
chain: MRQLKGKVKETRKQKKERKLDNLETQAKIRTVVLPALGVLAVFLVLFVYLKTRPAVLA
MAPPIT interaction score [2]: 0.414 | MAPPIT interaction score [3]: -0.647 | MAPPIT interaction score [4]: 0.381

B3: PolZ2 (protein)
chain: MQAEIKADIIVEAMEVLVNHILYVRGIYPSHIFKMKRMYNSPIYVSIFPPLNNYLAGVLKSAQELLRRRELQCLELIVYQKENEKLESYKMQLETQRSGLPAEDHLMEFEQNMRSVIYKISQRLNQAPKLPAGSCQFKVHLHTTQEAFIRFSHDSQYQEFPWLQTQKTESQATGRTVYLLPLARVDDLGLKMDVLIVN
MAPPIT interaction score [5]: 1.42 | MAPPIT interaction score [6]: 1.67 | MAPPIT interaction score [7]: 0.112 | MAPPIT interaction score [8]: -0.0614 | MAPPIT interaction score [9]: 0.017 | MAPPIT interaction score [10]: 0.29

B4: Hsc70-5 (protein)
chain: MLRVPKFLPRLARQAGVVPSHMSGASSMFRNLPGASNGISSQLRYKSGEVKGAVIGIDLGTTNSCLAVMEGKQAKVIENAEGARTTPSHVAFTKDGERLVGMPAKRQAVTNSANTFYATKRLIGRRFDDPEVKKDITNLSYKVVKASNGDAWVSSTDGKVYSPSQIGAFILMKMKETAEAYLNTPVKNAVVTVPAYFNDSQRQATKDAGQIAGLNVLRVINEPTAAALAYGMDKTEDKIIAVYDLGGGTFDISILEIQKGVFEVKSTNGDTLLGGEDFDNHIVNFLVAEFKKDSGIDIRKDNIAMQRLKEAAEKAKCELSSSQQTDINLPYLTMDAAGPQHMNLKLTRSKLESLVGDLIKRTIQPCQKALSDAEVSKSEIGEVLLVGGMTRMPKVQSTVQELFGRQPSRSVNPDEAVAVGAAVQGGVLAGDVTDVLLLDVTPLSLGIETLGGVFTRLISRNTTIPTKKSQVFSTASDGQTQVEIKVHQGEREMANDNKLLGSFTLVGIPPAPRGVPQIEVVFDIDANGIVHVSAKDKGTGKEQQIVIQSSGGLSKDEIENMIKKAEEYATADKQKRELIEIVNQGESIVHDTETKMEEFKSQLPAEECEKLKKEIADLRTLLANKETADLEEVRKATSSLQQSSLKLFELAYKKMSAERESNAGAGSSDSSSSSDTSGEAKKEEKN
MAPPIT interaction score [11]: 0.0518

B5: RpS3A (protein)
chain: MAVGKNKGLSKGGKKGGKKKVVDPFSRKDWYDVKAPNMFQTRQIGKTLVNRTQGQRIASDYLKGRVFEVSLADLQKDIDPERSFRKFRLIAEDVQDRNVLCNFHGMDLTTDKYRSMVKKWQTLIEAIVEAKTVDGYLLRVFCIGFTAKDQQSQRKTCYAQQSQVRKIRARMTDIITNEVSGADLKQLVNKLALDSIAKDIEKSCQRIYPLHDVYIRKVKVLKKPRFDVSKLLELHGDGGGKSVEAVVSSEGAVIDRPEGYEPPVQEAV
MAPPIT interaction score [12]: 0.147

B6: Pdi (protein)
chain: MKFLICALFLAASYVAASAEAEVKVEEGVLVATVDNFKQLIADNEFVLVEFYAPWCGHCKALAPEYAKAAQQLAEKESPIKLAKVDATVEGELAEQYAVRGYPTLKFFRSGSPVEYSGGRQAADIIAWVTKKTGPPAKDLTSVADAEQFLKDNEIAIIGFFKDLESEEAKTFTKVANALDSFVFGVSSNADVIAKYEAKDNGVVLFKPFDDKKSVFEGELNEENLKKFAQVQSLPLIVDFNHESASKIFGGSIKSHLLFFVSREGGHIEKYVDPLKEIAKKYRDDILFVTISSDEEDHTRIFEFFGMNKEEVPTIRLIKLEEDMAKYKPESDDLSAETIEAFLKKFLDGKLKQHLLSQELPEDWDKNPVKVLVSSNFESVALDKSKSVLVEFYAPWCGHCKQLAPIYDQLAEKYKDNEDIVIAKMDSTANELESIKISSFPTIKYFRKEDNKVIDFNLDRTLDDFVKFLDANGEVADSEPVEETEEEEEAPKKDEL
MAPPIT interaction score ([13]; MAPPIT configuration: N-C): -0.281 | MAPPIT interaction score ([13]; MAPPIT configuration: N-N): 1.74

B7: Or43b (protein)
chain: MFGHFKLVYPAPISEPIQSRDSNAYMMETLRNSGLNLKNDFGIGRKIWRVFSFTYNMVILPVSFPINYVIHLAEFPPELLLQSLQLCLNTWCFALKFFTLIVYTHRLELANKHFDELDKYCVKPAEKRKVRDMVATITRLYLTFVVVYVLYATSTLLDGLLHHRVPYNTYYPFINWRVDRTQMYIQSFLEYFTVGYAIYVATATDSYPVIYVAALRTHILLLKDRIIYLGDPSNEGSSDPSYMFKSLVDCIKAHRTMLNFCDAIQPIISGTIFAQFIICGSILGIIMINMVLFADQSTRFGIVIYVMAVLLQTFPLCFYCNAIVDDCKELAHALFHSAWWVQDKRYQRTVIQFLQKLQQPMTFTAMNIFNINLATNINVAKFAFTVYAIASGMNLDQKLSIKE
MAPPIT interaction score ([14]; MAPPIT configuration: N-C): 0.0282 | MAPPIT interaction score ([14]; MAPPIT configuration: N-N): 0.0958

B8: CycB (protein)
chain: MVGTTLKMRGDENASENFKQVQLKKLTVPSMEATTKRAALGDLQNRGISRPIAAKDAAQKDSKDLKLTDALRNAKARVDSHWKKQPLGSTNGNGNGAVPPKVNEGGVSAFLRSNSVRNRVPTKTTVEPTKVTVKSSSSENVNEPTLKREDSNLSKKSLTKLRAALAKPVMGVSGIRREPVAVSRKEAETKKELPETKKDSLEVKKDATRMPLIRGNSAVTTTTSTMPTTMSLSSKRLAGIEDIDANDKENLVLVSEYVNDIYDYLYQVELEQPIHKDHLAGQKEVSHKMRAVLIDWINEVHLQFHLAAETFQLAVAIIDRYLQVVKDTKRTYLQLVGVTALFIATKYEELFPPAIGDFVFITDDTYTARQIRQMELQIFKAIDCNLSRPLPIHFLRRYSKAAGAEDEHHTMSKYFIELASVDYEMATYRPSEIAAASLFLSLHLLNGNHRAGTGFNDRHWTPTLTFYSRYSAAHLRPITRLIAKLARDAPQAKLKAIYNKYQGSKFQKIALRTELTGALMDSIVGQSQRK
MAPPIT interaction score [15]: 0.517 | MAPPIT interaction score [16]: 0.748 | MAPPIT interaction score [17]: 0.557 | MAPPIT interaction score [18]: 0.383

B9: zetaTry (protein)
chain: MSSSWIVGLLAFLVSLVALTQGLPLLEDLDEKSVPDGRIVGGYATDIAQVPYQISLRYKGITTPENPFRHRCGGSIFNETTIVTAAHCVIGTVASQYKVVAGTNFQTGSDGVITNVKEIVMHEGYYSGAAYNNDIAILFVDPPLPLNNFTIKAIKLALEQPIEGTVSKVSGWGTTSPGGYSSNQLLAVDVPIVSNELCDQDYEDFGDETYRITSAMLCAGKRGVGGADACQGDSGGPLAVRDELYGVVSWGNSCALPNYPGVYANVAYLRPWIDAVLAGL
MAPPIT interaction score [19]: 0.866

B10: hth (protein)
chain: MAQPRYDDGLHGYGMDSGAAAAAMYDPHAGHRPPGLQGLPSHHSPHMTHAAAAAATVGMHGYHSGAGGHGTPSHVSPVGNHLMGAIPEVHKRDKDAIYEHPLFPLLALIFEKCELATCTPREPGVQGGDVCSSESFNEDIAMFSKQIRSQKPYYTADPEVDSLMVQAIQVLRFHLLELEKVHELCDNFCHRYISCLKGKMPIDLVIDERDTTKPPELGSANGEGRSNADSTSHTDGASTPDVRPPSSSLSYGGAMNDDARSPGAGSTPGPLSQQPPALDTSDPDGKFLSSLNPSELTYDGRWCRREWSSPADARNADASRRLYSSVFLGSPDNFGTSASGDASNASIGSGEGTGEEDDDASGKKNQKKRGIFPKVATNILRAWLFQHLTHPYPSEDQKKQLAQDTGLTILQVNNWFINARRRIVQPMIDQSNRAVYTPHPGPSGYGHDAMGYMMDSQAHMMHRPPGDPGFHQGYPHYPPAEYYGQHL
MAPPIT interaction score [20]: 3.41 | MAPPIT interaction score [21]: 3.17

B11: okr (protein)
chain: MRRSLAPSQRGPLRPESRHSFTPPLLKKNKRSCQQELEREQELDRRRLGALRDASNTSELPLPIRFTANSEYELAIAKVLARKFKVPMDNYVPDYGGKRVLGVRRCISRRPLHDPMACNALVLFHPPAYTEHERMGMDPTKVLVHVVVDPLLSNILRPHQREGVRFMYECVEGKRGNFNGCIMADEMGLGKTLQCVTLVWTLLRQGPECKPTINKAIVVSPSSLVKNWEKEFTKWLHGRLLCLPMEGGTKENTIRALEQFSMTSARLGTPVLLISYETFRIYAEILCKYEVGMVICDEGHRLKNSDNLTYQALMGLKTKRRVLLSGTPIQNDLTEYYSLVNFVNPEMLGTAAVFKRNFESAILRGQNTDSTEQERQRAIEKTQELIGLVDQCIIRRTNQILTKYLPVKFEMVICAKLTAIQLELYTNFLKSDQVRRSLADCNEKASLTALADITTLKKICSHPDLIYEKLTAREKGFENSQNVLPSNYKPKDLNPELSGKFMLLDFMLAAIRAEGNDKVVLISNYTQTLDLFEQLARKRKYGFVRLDGTMSIKKRSKVVDRFNDPESDSFLFMLSSKAGGCGLNLIGANRLFMFDPDWNPANDEQAMARVWRDGQKKPCYIYRLVASGSIEEKILQRQTHKKSLSSTIIDNNESAEKHFTRDDLKDLFTFDANILSDTHDKLKCKRCVQNIQMKPPPEDTDCTSHLSQWYHCSNNRGLPDNILAQAWMDCKCVSFVFHHRSQAQEIVPSAEEEATDQPEEKPESRKRSSTPASDDSADEDFRGF
MAPPIT interaction score ([22]; MAPPIT configuration: N-C): -0.364 | MAPPIT interaction score ([22]; MAPPIT configuration: N-N): -0.357

B12: kdn (protein)
chain: MSLYRISARKLSEAQKLPNVGAYVRMIAADGKSLRDVLAAKVPQEQERVKNFRKQHGATKMGETTIDMMYGGMRGIKALVTETSVLDADEGIRFRGLSIPECQKVLPAADGGTEPLPEGLFWLLLTGEVPTKSQVQQLSREWAERAALPQHVVTMLNNMPTTLHPMSQFAAAVTALNHDSKFAKAYSDGVHKSKYWEYVYEDSMDLIAKLPVVAATIYCNTYRGGKGSRSIDSSLDWSANFVKMLGYDNAPFTELMRLYLTIHSDHEGGNVSAHTVHLVGSALSDPYLSFAAGLNGLAGPLHGLANQEVLVWLRKLQKEAGNNPSEEQLKEYIWKTLKSGQVVPGYGHAVLRKTDPRYTCQREFALKHLPEDETFQLVSKIYKVVPPILTETGKVKNPWPNVDAHSGVLLQYYGMKEMNYYTVLFGVSRALGVLASLVWDRALGLPIERPKSFSTDLLVKMVQK
MAPPIT interaction score [23]: 0.214
